Hit rate of the full screen: of about 2,300 compounds, about 330 (14%) showed activity.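 How the source made its calls: active = median modified Z-score above 1.96; inactive = 1.96 or below.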 A selection follows.
System: HepG2 Srxn1-GFP reporter cells (+30 nM CDDO-Me)
Assay: Srxn1-GFP intensity median modified Z-score relative to plate median; higher = stronger NRF2 / oxidative stress reporter activation, active = hit call of the paper
Details: 10 µM; exposure time: 24h
In short: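 Each value is the replicate median of a per-plate modified Z-score for GFP intensity in HepG2 Srxn1-GFP BAC reporter cells. The cells (20,000 per well, 96-well plates, three replicate plates) received compound at 10 μM together with an NRF2 activator at 30 nM for 24 h, in ≤0.1% DMSO. Cytoplasmic GFP was quantified per cell from confocal images of formaldehyde-fixed, Hoechst-stained cells, leaving out images with fewer than 100 cells, and scaling used 1.4826 × median absolute deviation.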

SMILES | Srxn1-GFP intensity median modified Z-score
Cc1cccc(N(C)C(=S)Oc2ccc3ccccc3c2)c1 [euspeclibcmpd299] | 8.23 (active)
NC(C(=O)C(=O)O)C(O)O (stereo not drawn) [euspeclibcmpd1337] | -0.207 (inactive)
COc1ccc2c(=O)c(OC)c(-c3ccccc3)oc2c1 [euspeclibcmpd1977] | 0.483 (inactive)
Cc1cc(O)c2c(c1)C(=O)c1cccc(O)c1C2=O [euspeclibcmpd1712] | 4.5 (active)
Cc1ccc(-c2nc(CSc3nc(C)c(C)n3CC3CCCO3)co2)c(C)c1 (configuration not stated) | 1.14 (inactive)
CCC(C)C(=O)O[C@H]1C[C@H](O)C=C2C=C[C@H](C)[C@H](CC[C@@H](O)C[C@@H](O)CC(=O)O)C21 (some centres not stated) [euspeclibcmpd2392] | -0.0232 (inactive)
C[n+]1cccc(C(=O)O)c1 [euspeclibcmpd1706] | -0.33 (inactive)
CCN(CC)CCNC(=O)c1ccc(I)cc1 | 0.454 (inactive)
CCC1(O)C=C(OC2CC(N(C)C)C(O)C(C)O2)c2c(cc3c(O)c4c(O)ccc(O)c4c(O)c3c2O)C1C(=O)OC (configuration not stated) [euspeclibcmpd1939] | 97.7 (active)
COC1CC(OC2C(C)C(=O)OC(C)C(C)C(O)C(C)C(=O)C3(CO3)CC(C)C(OC3OC(C)CC(N(C)C)C3O)C2C)OC(C)C1O (configuration not stated) [euspeclibcmpd1849] | -0.547 (inactive)
CC(=O)OCC(=O)[C@@]1(O)CCC2C3CC=C4CC(=O)CC[C@]4(C)[C@@]3(F)[C@@H](O)C[C@@]21C (some centres not stated) [euspeclibcmpd127] | -0.373 (inactive)
CCC(=O)OCC(=O)C1(OC(=O)CC)C(C)CC2C3C(Cl)C=C4CC(=O)C=CC4(C)C3C(O)CC21C (stereo not drawn) [euspeclibcmpd1830] | -0.727 (inactive)
COc1ccc(C(=O)/C=C/c2ccccc2)cc1 [euspeclibcmpd1565] | 26.7 (active)
Nc1ccc(S(=O)(=O)N=c2cccc[nH]2)cc1 [euspeclibcmpd279] | -0.029 (inactive)
CC1C(=NO)C[C@@H]2C[C@H]1C2(C)C (stereo partly drawn) [euspeclibcmpd1398] | -0.67 (inactive)
CC1=C(/C=C/C(C)=C/C=C/C(C)=C/CO)C(C)(C)CCC1 [euspeclibcmpd419] | -0.0835 (inactive)
COC(=O)N=c1[nH]c2ccc(C(=O)c3ccc(F)cc3)cc2[nH]1 [euspeclibcmpd2318] | 8.09 (active)
CC(=O)OCC(=O)[C@@]1(O)CC[C@H]2[C@@H]3CCC4=CC(=O)CC[C@]4(C)[C@H]3C(=O)C[C@]21C | 0.314 (inactive)
COc1cc2c(cc1OC)C1(O)C(=O)c3ccc(O)c(C(=O)O)c3OC1CO2 (stereo not drawn) [euspeclibcmpd1511] | -0.131 (inactive)
C[C@H]1O[C@H](O[C@H]2[C@H](O)[C@@H](O)[C@@H](O[C@H]3[C@H](O)[C@@H](O)C(O)O[C@@H]3CO)O[C@@H]2CO)[C@H](O)[C@@H](O)[C@@H]1N[C@H]1C=C(CO)[C@@H](O)[C@H](O)[C@H]1O (some centres not stated) [euspeclibcmpd430] | -0.321 (inactive)
CCOc1ccc(C(=O)c2cc(O)c(OC)c(OC)c2O)cc1 [euspeclibcmpd2089] | -0.551 (inactive)

SMILES | Srxn1-GFP intensity median modified Z-score
C[C@H](CCC(=O)O)[C@H]1CCC2C3C(CC[C@@]21C)[C@@]1(C)CC[C@@H](O)C[C@H]1C[C@H]3O (some centres not stated) [euspeclibcmpd2399] | -0.395 (inactive)
COC1=CC(/C=C/c2ccccc2)OC(=O)C1 (stereo not drawn) [euspeclibcmpd1481] | -0.206 (inactive)
COc1ccc2c(c1)c(CC(=O)OC/C=C/Cl)c(C)n2C(=O)c1ccc(Cl)cc1 | 0.367 (inactive)
Cc1c(C(=O)O)sc(S(=O)(=O)N2CCN(C(=O)CC3CCCC3)CC2)c1C(=O)O | 0.344 (inactive)
O=C(O)/C=C/C=C/c1ccc2c(c1)OCO2 [euspeclibcmpd1736] | -0.462 (inactive)
CCN(CC)CCOC(=O)C1(C2CCCCC2)CCCCC1 [euspeclibcmpd90] | 2.86 (active)
O=C1OCCc2oc(O)cc21 [euspeclibcmpd1348] | 33 (active)
NC(C(=O)C(O)C(O)CO)C(O)O (configuration not stated) [euspeclibcmpd1661] | -0.409 (inactive)
CN(C)c1cc(NC(=O)CNC(C)(C)C)c(O)c2c1C[C@H]1C[C@H]3[C@H](N(C)C)C(=O)C(C(N)=O)C(=O)[C@@]3(O)C(=O)C1C2=O (some centres not stated) [euspeclibcmpd1297] | -0.316 (inactive)
Cc1cc(O)c2c(c1)C(=O)c1cc(O)cc(O)c1C2=O [euspeclibcmpd1604] | 0.573 (inactive)
O=C(O)C1O[C@@H](Oc2cc3oc(-c4ccccc4)cc(=O)c3c(O)c2O)[C@H](O)[C@@H](O)[C@@H]1O (some centres not stated) [euspeclibcmpd2123] | -0.648 (inactive)
CC(C)C1=CC2=CCC3[C@](C)(CCC[C@]3(C)C(=O)O)C2CC1 (stereo partly drawn) [euspeclibcmpd1332] | -0.234 (inactive)
COC(=O)N=c1[nH]c2ccc(Sc3ccccc3)cc2[nH]1 [euspeclibcmpd371] | 2.82 (active)
N=c1ccn([C@H]2CC[C@@H](CO)O2)c(=O)[nH]1 [euspeclibcmpd485] | -0.378 (inactive)
COc1ccc2c(c1)O[C@@H]1COc3cc(OC)c(OC)cc3C1C2=O (stereo partly drawn) [euspeclibcmpd1700] | 22.8 (active)
NCCC(=O)C(O)N[C@@H]1C[C@H](N)[C@@H](O[C@H]2O[C@H](CN)[C@@H](O)[C@H](O)[C@H]2O)[C@H](O)[C@H]1O[C@H]1O[C@H](CO)[C@@H](O)[C@H](N)C1O (some centres not stated) [euspeclibcmpd967] | -0.34 (inactive)
N#C[C@@H]1C[C@@H]2C[C@@H]2N1C(=O)C(N)C12CC3CC(CC(O)(C3)C1)C2 (some centres not stated) [euspeclibcmpd1283] | -0.27 (inactive)
N=c1[nH]cnc2c1ncn2[C@@H]1O[C@H](CO)[C@@H](O)[C@H]1O [euspeclibcmpd2100] | -0.0799 (inactive)
CCC(=O)OCC(=O)[C@@]1(OC(=O)CC)[C@@H](C)CC2C3CC=C4CC(=O)C=C[C@]4(C)C3(F)[C@@H](O)C[C@@]21C (stereo partly drawn) [euspeclibcmpd541] | -0.359 (inactive)
C[C@H]1[C@H](C)CC[C@]2(C(=O)O)CC[C@]3(C)C(=CCC4[C@@]5(C)C[C@@H](O)[C@H](O)[C@@](C)(CO)C5[C@H](O)C[C@]43C)[C@H]12 (some centres not stated) [euspeclibcmpd1692] | -0.252 (inactive)
COc1cc(O)c2c(=O)cc(-c3ccc(O)cc3)oc2c1 [euspeclibcmpd2253] | 0.0845 (inactive)

SMILES | Srxn1-GFP intensity median modified Z-score
CC(C)CC(NC(=O)C(C)N)C(=O)O (configuration not stated) [euspeclibcmpd2380] | -0.0851 (inactive)
CC1=C(/C=C/C(C)=C/C=C/C(C)=C/C=C/C=C(C)/C=C/C=C(C)/C=C/C2=C(C)C(=O)CCC2(C)C)C(C)(C)CCC1=O [euspeclibcmpd1669] | -0.405 (inactive)
CCc1ccc(CCOc2ccc(Cc3sc(=O)[nH]c3O)cc2)nc1 [euspeclibcmpd684] | -0.309 (inactive)
COc1ccc(/C=C/C(=O)c2ccc(O)cc2O)cc1 [euspeclibcmpd1445] | 1.77 (inactive)
COC(=O)C[C@H]1C2(C)CC34OC5(C)O[C@@]6([C@H](OC(C)=O)C(OC(C)=O)[C@]7(C)C(C(C(=O)C(C)C)C(=O)O[C@H]7c7ccoc7)[C@@]6(O5)[C@H](OC(C)=O)[C@@]3(O)C2OC(=O)C(C)C)[C@]14C (some centres not stated) [euspeclibcmpd1593] | 0.648 (inactive)
CON(C)C(=O)c1ccccc1Nc1cccc(C(F)(F)F)c1 | 1.46 (inactive)
CC=C(C(=CC)c1ccc(O)cc1)c1ccc(O)cc1 [euspeclibcmpd91] | 13.6 (active)
O=c1c(O)c(-c2ccc(O)cc2O)oc2cc(O)cc(O)c12 [euspeclibcmpd1432] | -0.493 (inactive)
NC(Cc1ccc(O)c(O)c1)C(=O)O (configuration not stated) [euspeclibcmpd949] | -1.39 (inactive)
N[C@@H](CC(=O)N1CCn2c(nnc2C(F)(F)F)C1)Cc1cc(F)c(F)cc1F [euspeclibcmpd2166] | 12.2 (active)
C#C[C@]1(O)CCC2C3CCc4cc(O)ccc4C3CC[C@@]21C (stereo partly drawn) [euspeclibcmpd121] | 0.17 (inactive)
CC(=O)C12OC(C)(c3ccccc3)OC1CC1C3CC=C4CC(=O)CCC4(C)C3CCC12C (stereo not drawn) [euspeclibcmpd1961] | 5.88 (active)
O=c1n(CCCN2CCN(c3cccc(Cl)c3)CC2)nc2ccccn12 [euspeclibcmpd533] | 0 (inactive)
CON=C(C(=O)NC1C(=O)N2C(C(=O)O)=C(CSc3nnnn3C)CSC12)c1csc(=N)[nH]1 (configuration not stated) [euspeclibcmpd505] | -0.115 (inactive)
O=C(O)C=C(CC(=O)O)C(=O)O [euspeclibcmpd1609] | -0.206 (inactive)
Cc1c2oc3c(C)ccc(C(=O)OC(C)C4NC(=O)C(C(C)C)N(C)C(=O)CN(C)C(=O)C5CCCN5C(=O)C(C(C)C)NC4=O)c3[nH]c-2c(C(=O)OC(C)C2NC(=O)C(C(C)C)N(C)C(=O)CN(C)C(=O)C3CCCN3C(=O)C(C(C)C)NC2=O)c(=N)c1=O (configuration not stated) [euspeclibcmpd955] | -2.39 (inactive)
COc1cc(C=CC(=O)CC(=O)C=Cc2ccc(O)c(OC)c2)ccc1O [euspeclibcmpd1307] | 23.5 (active)
COc1cc(O)cc(OC)c1OC [euspeclibcmpd1601] | -0.369 (inactive)
CC12CCC(=O)CC1=CCC1C2[C@@H](O)CC2(C)C1CC[C@]2(O)C(=O)COP(=O)(O)O (some centres not stated) [euspeclibcmpd153] | -0.722 (inactive)
CCOc1ccc(C(=O)c2ccc(OC)c(O)c2O)cc1 [euspeclibcmpd1975] | -0.333 (inactive)

From the supplement of paper PMC10498489
